Laboratory results: article PMC12820563, “FoxP3 forms a head-to-head dimer in vivo and stabilizes its multimerization on adjacent microsatellites”
Whole data set: some 16,000 sequences, median “rpm ratio (pull-down/input)” near 0.94, cut for the highest 2% near 1.7. For the sample, the highest values were picked, then their nearest neighbours and some sequences at random.

biological target: T1, MBP-FoxP1dN (Mus musculus, UniProt P58462 326-579); assay: PD-seq (MBP pull-down with sequencing); 20 mM Tris-HCl pH 7.5, 100 mM NaCl, 1.5 mM MgCl2, 0.4 uM protein, 0.1 uM dsDNA library, 30 min, room temperature, amylose pull-down; high values mean tight binding; conditions: protein: recombinant; tags: His6-MBP; chain copies: 2; dsDNA, one strand shown
T1 sequence: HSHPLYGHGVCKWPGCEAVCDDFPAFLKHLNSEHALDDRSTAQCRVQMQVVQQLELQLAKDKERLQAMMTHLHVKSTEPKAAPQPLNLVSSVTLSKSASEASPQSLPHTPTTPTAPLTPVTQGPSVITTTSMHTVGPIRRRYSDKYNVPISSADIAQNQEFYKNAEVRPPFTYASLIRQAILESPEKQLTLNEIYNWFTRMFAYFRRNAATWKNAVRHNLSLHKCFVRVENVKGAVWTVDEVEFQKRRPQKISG
In short: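 Binding is reads-per-million enrichment of pull-down over input, with replicates pooled. It comes from 30 min room-temperature incubation in Tris pH 7.5 buffer with NaCl and MgCl2 of 0.4 µM His6-MBP-tagged, N-terminally truncated mouse FoxP3 or FoxP1 fragment from E. coli with 0.1 µM Klenow-filled degenerate double-stranded DNA library, followed by amylose resin capture, three washes and Illumina sequencing of the released DNA.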

| Sequence | binding signal |
| --- | --- |
| GATGATTGTTCTCCCAGCTGATGAATTTTTTACCTCGAGTAAACAAATTTTCCTAATCTTTCTGTTCAAGCGCCATCTAC | 0.943 RPM ratio (pull-down/input) |
| GATGATTGTTCTCCCAGCTGATGAATTCCACCACTCGAGTAAACAAATTTTCCTAATCTTTCTGTTCAAGCGCCATCTAC | 0.844 RPM ratio (pull-down/input) |
| GATGATTGTTCTCCCAGCTGATGAATTAAATTTGTCGAGTAAACAAATTTTCCTAATCTTTCTGTTCAAGCGCCATCTAC | 1.06 RPM ratio (pull-down/input) |
| GATGATTGTTCTCCCAGCTGATGAATTTATGTTATCGAGTAAACAAATTTTCCTAATCTTTCTGTTCAAGCGCCATCTAC | 2.22 RPM ratio (pull-down/input) |
| GATGATTGTTCTCCCAGCTGATGAATTCTTGCTGTCGAGTAAACAAATTTTCCTAATCTTTCTGTTCAAGCGCCATCTAC | 1.45 RPM ratio (pull-down/input) |
| GATGATTGTTCTCCCAGCTGATGAATTCCTGTGTTCGAGTAAACAAATTTTCCTAATCTTTCTGTTCAAGCGCCATCTAC | 1.26 RPM ratio (pull-down/input) |
| GATGATTGTTCTCCCAGCTGATGAATTGCATTCATCGAGTAAACAAATTTTCCTAATCTTTCTGTTCAAGCGCCATCTAC | 1.46 RPM ratio (pull-down/input) |
| GATGATTGTTCTCCCAGCTGATGAATTTGACGAATCGAGTAAACAAATTTTCCTAATCTTTCTGTTCAAGCGCCATCTAC | 0.846 RPM ratio (pull-down/input) |
| GATGATTGTTCTCCCAGCTGATGAATTGATTGTGTCGAGTAAACAAATTTTCCTAATCTTTCTGTTCAAGCGCCATCTAC | 1.35 RPM ratio (pull-down/input) |
| GATGATTGTTCTCCCAGCTGATGAATTCCTTGTGTCGAGTAAACAAATTTTCCTAATCTTTCTGTTCAAGCGCCATCTAC | 0.961 RPM ratio (pull-down/input) |
| GATGATTGTTCTCCCAGCTGATGAATTGCTTTGTTCGAGTAAACAAATTTTCCTAATCTTTCTGTTCAAGCGCCATCTAC | 1.11 RPM ratio (pull-down/input) |
| GATGATTGTTCTCCCAGCTGATGAATTTACGTCATCGAGTAAACAAATTTTCCTAATCTTTCTGTTCAAGCGCCATCTAC | 1.45 RPM ratio (pull-down/input) |
| GATGATTGTTCTCCCAGCTGATGAATTATTACTGTCGAGTAAACAAATTTTCCTAATCTTTCTGTTCAAGCGCCATCTAC | 1.17 RPM ratio (pull-down/input) |
| GATGATTGTTCTCCCAGCTGATGAATTATCGTTATCGAGTAAACAAATTTTCCTAATCTTTCTGTTCAAGCGCCATCTAC | 1.11 RPM ratio (pull-down/input) |
| GATGATTGTTCTCCCAGCTGATGAATTTGTTGTTTCGAGTAAACAAATTTTCCTAATCTTTCTGTTCAAGCGCCATCTAC | 2.54 RPM ratio (pull-down/input) |
| GATGATTGTTCTCCCAGCTGATGAATTGGTTTGTTCGAGTAAACAAATTTTCCTAATCTTTCTGTTCAAGCGCCATCTAC | 1.13 RPM ratio (pull-down/input) |
| GATGATTGTTCTCCCAGCTGATGAATTCTCTTTGTCGAGTAAACAAATTTTCCTAATCTTTCTGTTCAAGCGCCATCTAC | 0.834 RPM ratio (pull-down/input) |
| GATGATTGTTCTCCCAGCTGATGAATTGGTGTAATCGAGTAAACAAATTTTCCTAATCTTTCTGTTCAAGCGCCATCTAC | 1.49 RPM ratio (pull-down/input) |
| GATGATTGTTCTCCCAGCTGATGAATTGCGCGAATCGAGTAAACAAATTTTCCTAATCTTTCTGTTCAAGCGCCATCTAC | 1.14 RPM ratio (pull-down/input) |
| GATGATTGTTCTCCCAGCTGATGAATTGTTAGTTTCGAGTAAACAAATTTTCCTAATCTTTCTGTTCAAGCGCCATCTAC | 1.7 RPM ratio (pull-down/input) |

| Sequence | binding signal |
| --- | --- |
| GATGATTGTTCTCCCAGCTGATGAATTATATTTGTCGAGTAAACAAATTTTCCTAATCTTTCTGTTCAAGCGCCATCTAC | 2.29 RPM ratio (pull-down/input) |
| GATGATTGTTCTCCCAGCTGATGAATTCCCGCCCTCGAGTAAACAAATTTTCCTAATCTTTCTGTTCAAGCGCCATCTAC | 0.758 RPM ratio (pull-down/input) |
| GATGATTGTTCTCCCAGCTGATGAATTGCTCTTATCGAGTAAACAAATTTTCCTAATCTTTCTGTTCAAGCGCCATCTAC | 1.17 RPM ratio (pull-down/input) |
| GATGATTGTTCTCCCAGCTGATGAATTGTAATTGTCGAGTAAACAAATTTTCCTAATCTTTCTGTTCAAGCGCCATCTAC | 1.39 RPM ratio (pull-down/input) |
| GATGATTGTTCTCCCAGCTGATGAATTTGTGTTGTCGAGTAAACAAATTTTCCTAATCTTTCTGTTCAAGCGCCATCTAC | 2.64 RPM ratio (pull-down/input) |
| GATGATTGTTCTCCCAGCTGATGAATTTCTGTCATCGAGTAAACAAATTTTCCTAATCTTTCTGTTCAAGCGCCATCTAC | 1.15 RPM ratio (pull-down/input) |
| GATGATTGTTCTCCCAGCTGATGAATTGACATAATCGAGTAAACAAATTTTCCTAATCTTTCTGTTCAAGCGCCATCTAC | 1.63 RPM ratio (pull-down/input) |
| GATGATTGTTCTCCCAGCTGATGAATTGATGCACTCGAGTAAACAAATTTTCCTAATCTTTCTGTTCAAGCGCCATCTAC | 1.72 RPM ratio (pull-down/input) |
| GATGATTGTTCTCCCAGCTGATGAATTGTAGTGCTCGAGTAAACAAATTTTCCTAATCTTTCTGTTCAAGCGCCATCTAC | 1.04 RPM ratio (pull-down/input) |
| GATGATTGTTCTCCCAGCTGATGAATTCCCTGTTTCGAGTAAACAAATTTTCCTAATCTTTCTGTTCAAGCGCCATCTAC | 0.907 RPM ratio (pull-down/input) |
| GATGATTGTTCTCCCAGCTGATGAATTTTACGTATCGAGTAAACAAATTTTCCTAATCTTTCTGTTCAAGCGCCATCTAC | 0.962 RPM ratio (pull-down/input) |
| GATGATTGTTCTCCCAGCTGATGAATTGGGGCGGTCGAGTAAACAAATTTTCCTAATCTTTCTGTTCAAGCGCCATCTAC | 0.782 RPM ratio (pull-down/input) |
| GATGATTGTTCTCCCAGCTGATGAATTTCTATTATCGAGTAAACAAATTTTCCTAATCTTTCTGTTCAAGCGCCATCTAC | 1.48 RPM ratio (pull-down/input) |
| GATGATTGTTCTCCCAGCTGATGAATTGTGTTAATCGAGTAAACAAATTTTCCTAATCTTTCTGTTCAAGCGCCATCTAC | 1.27 RPM ratio (pull-down/input) |
| GATGATTGTTCTCCCAGCTGATGAATTTTCTAGCTCGAGTAAACAAATTTTCCTAATCTTTCTGTTCAAGCGCCATCTAC | 0.887 RPM ratio (pull-down/input) |
| GATGATTGTTCTCCCAGCTGATGAATTCATATTCTCGAGTAAACAAATTTTCCTAATCTTTCTGTTCAAGCGCCATCTAC | 0.83 RPM ratio (pull-down/input) |
| GATGATTGTTCTCCCAGCTGATGAATTTACGTAATCGAGTAAACAAATTTTCCTAATCTTTCTGTTCAAGCGCCATCTAC | 1.82 RPM ratio (pull-down/input) |
| GATGATTGTTCTCCCAGCTGATGAATTAAGTTGATCGAGTAAACAAATTTTCCTAATCTTTCTGTTCAAGCGCCATCTAC | 1.17 RPM ratio (pull-down/input) |
| GATGATTGTTCTCCCAGCTGATGAATTCGGCCTATCGAGTAAACAAATTTTCCTAATCTTTCTGTTCAAGCGCCATCTAC | 0.817 RPM ratio (pull-down/input) |
| GATGATTGTTCTCCCAGCTGATGAATTTGTTGGGTCGAGTAAACAAATTTTCCTAATCTTTCTGTTCAAGCGCCATCTAC | 1.56 RPM ratio (pull-down/input) |
